Compound activity as filed in PubChem BioAssay.
CBFb-RUNX1 inh = inhibitors of human CBF-beta and RUNX1 interaction. Q01196+Q13951. Potency, µM (series often up to 59.8 µM), actives largely listed as inhibitors. 230,000 tested, under 10 active. AlphaScreen CBFb-His/RUNX1-biotin binding, biochemical
Target sequence (Q01196 whole entry, looked up): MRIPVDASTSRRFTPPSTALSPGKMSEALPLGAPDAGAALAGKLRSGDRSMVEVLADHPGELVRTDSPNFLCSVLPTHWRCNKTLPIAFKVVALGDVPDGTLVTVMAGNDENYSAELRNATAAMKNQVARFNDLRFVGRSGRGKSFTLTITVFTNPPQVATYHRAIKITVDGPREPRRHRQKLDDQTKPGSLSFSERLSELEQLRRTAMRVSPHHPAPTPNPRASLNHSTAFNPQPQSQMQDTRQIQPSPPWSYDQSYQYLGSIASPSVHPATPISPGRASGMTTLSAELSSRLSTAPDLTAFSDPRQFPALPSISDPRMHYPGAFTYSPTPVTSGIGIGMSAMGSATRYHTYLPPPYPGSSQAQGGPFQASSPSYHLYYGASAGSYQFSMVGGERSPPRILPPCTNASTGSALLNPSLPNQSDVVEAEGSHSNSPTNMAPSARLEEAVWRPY
Target sequence (Q13951 whole entry, looked up): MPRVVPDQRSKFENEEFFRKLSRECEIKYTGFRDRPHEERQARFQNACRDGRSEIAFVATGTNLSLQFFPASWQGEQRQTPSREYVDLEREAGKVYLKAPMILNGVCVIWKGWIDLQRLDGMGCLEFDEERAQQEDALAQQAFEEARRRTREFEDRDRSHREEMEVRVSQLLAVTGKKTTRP
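Inhibition was taken as any reduction in AlphaScreen signal from the CBF-beta–RUNX1 pair (His and biotin tags, 30 nM each), measured after compound (15 min) and bead (90 min) incubations at room temperature.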
JMJD2E inh = JMJD2E (human) inhibition; B2RXH2; AID 2147; JMJD2E catalytic domain, FDH-coupled NADH fluorescence (FDH is formaldehyde dehydrogenase); 230,000 tested, 1.6% active; Potency, µM (series often up to 57.1 µM), usual class: inhibitors; active = well fitted inhibition curve with a large enough effect, not every such curve was filed as active; inconclusive = small, poorly fitted or top-dose-only effect, or another doubt; inactive = no such curve, though single readings can be large or run the other way; note: nearly all actives have a fitted effect of over 50% in size
Tau fluor cs = counter-screen for tau fibril formation inhibitors; tau K18 P301L Alexa594 fluorescence, heparin fibrillization; Potency, µM (titrated, usually from 57.7 µM); 280,000 tested, 0.93% active; AID 1463; note: nearly all actives have a fitted effect of over 55% in size
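Human tau K18 P301L (15 uM unlabeled, 0.24 uM Alexa 594-labeled) in 100 mM sodium acetate pH 7 with 20 uM heparin, 6 hr at 37 C. ThT 30 uM added, 1 hr ambient; Alexa 594 FP and total fluorescence read at 555/632 nm.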
Tau ThT inhib = blocks human tau fibril formation measured by thioflavin T. recombinant tau K18 P301L (four-repeat tau fragment), heparin-induced fibrillization, ThT fluorescence. P10636. AID 1460. 270,000 tested, 2.1% active. Potency, µM (doses to about 57.4 µM), most hits filed as inhibitors; note: nearly all actives have a fitted effect of over 55% in size
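Heparin-induced fibrillization of the P301L-mutant K18 repeat-domain fragment of human tau was followed by ThT binding in quantitative high-throughput format.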
LMNA splice mod = modulators of lamin A splicing; HeLa LMNA splicing GFP/RFP minigene ratio, 48 h; Potency, µM (highest dose often 46.1 µM), usual class: inhibitors; 200,000 tested, 0.01% active; active = well fitted inhibition curve with a large enough effect in the signal ratio, with a control signal flat, not every such curve was filed as active; inconclusive = small, poorly fitted or top-dose-only effect, or effect the other way, or a change in a side signal; the % refers to the signal ratio
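S3 HeLa cells stably expressing lamin A-EGFP splicing minigene plus DsRed2, 600 cells/well, 48 h compound exposure at 37C. Laser-scanning cytometry; analysed as GFP (500-530 nm)/RFP (575-640 nm) total intensity ratio; 0.5% DMSO vehicle.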
Tau FP inhib = blocks human tau fibril formation measured by polarization; P10636; AID 1468; 280,000 tested, 0.39% active; Potency, µM (highest dose often 57.7 µM), usual class: inhibitors; K18 P301L tau heparin fibrillization, Alexa594 FP, 6 h; note: nearly all actives have a fitted effect of over 55% in size
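Recombinant K18 P301L […], labeled with Alexa 594 at 0.24 uM over 15 uM unlabeled; heparin inducer 20 uM final; 37 C, 6 hr; FP endpoint.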
A number is an active result; – = inactive; ? = inconclusive; · = no result shown; [ ] = remark or other dose. Sampled rows, rich in hits. Any-hit rate of the full collection: about 3.2%. Unless noted, calls come from the whole dose curve; as a rule, active = well fitted curve in the direction sought with a large enough effect; inconclusive = small, poorly fitted or top-dose-only effect, or another doubt; inactive = no such curve, though single readings can be large; an effect the other way counts as inactive or inconclusive.

SMILES	CBFb-RUNX1 inh	JMJD2E inh	Tau fluor cs	Tau ThT inhib	LMNA splice mod	Tau FP inhib
Fc1cccc(NC(=S)NNc2c3ccccc3nc3ccccc23)c1	?	?	11.2µM[quencher]	7.94µM	?	–
CC1(C)N=C(SCc2ccc(Cl)cc2)c2ccccc2N1	·	·	10µM[quencher]	?	?	–
CCOP(=O)(OCC)/C(C#N)=C/c1ccc([N+](=O)[O-])cc1	–	8.91µM	–	–	?	–
CCOc1ccc(N=C2NC(=O)S/C2=C\c2ccc(N(C)C)cc2)cc1	–	–	?	1.12µM	–	–
CCCCn1c(SCC(=O)c2ccc(O)c(O)c2)nc2ccsc2c1=O	–	?	?	?	?	–
Cc1cccc(NC2=C(NCCO)C(=O)c3ccccc3C2=O)c1	?	?	?	25.1µM	–	?
Oc1nc(Nc2cccc(Cl)c2)sc1/C=C1\C=Nc2ccccc21	–	–	5.01µM[quencher]	6.31µM	?	?
COc1cccc(NC(=O)Nc2ccc(Cc3ccncc3)cc2)c1	–	–	16µM[quencher]	–	?	?
CC(C)(S)[C@@H](N)C(=O)O	?	2.24µM	–	?	–	?
CN(C)c1ccc(N=Nc2ccccc2C(=O)OCC(=O)N2CCCCCC2)cc1	·	–	–	8.91µM	–	–
O=C(Nc1ccc(Oc2ccc3c(c2)C(=O)N(c2ccc(O)cc2)C3=O)cc1)c1cccs1	–	–	–	–	–	14.1µM
CSCC[C@H](NC(=O)[C@H](Cc1ccc(OS(=O)(=O)O)cc1)NC(=O)[C@@H](N)CC(=O)O)C(=O)NCC(=O)N[C@@H](Cc1c[nH]c2ccccc12)C(=O)N[C@@H](CCSC)C(=O)N[C@@H](CC(=O)O)C(=O)N[C@@H](Cc1ccccc1)C(N)=O	–	·	·	·	·	·
CN(C)c1ccc(-c2nc(N(C)C)c3ccccc3n2)cc1	·	?	?	?	13µM	–
CCOC(=O)C1CCN(CC(=O)Nc2cc(C)c3c(=O)oc4ccccc4c3n2)CC1	·	·	–	–	·	–
CC1CCCN(C(=S)SCC(=O)c2cc(Br)cc(Br)c2O)C1 (stereo unspecified)	–	?	?	16µM	?	?
NCCC(O)(P(=O)(O)O)P(=O)(O)O	–	·	–	–	?	–
O=C(O)c1cccc(CN2C(=O)S/C(=C/c3cccc([N+](=O)[O-])c3)C2=O)c1	–	–	–[0.0958 µM]	·	·	–[0.0958 µM]
Cc1cc(C)c2cccc(N)c2n1	–	?	–	–	–	–
O=C(Nc1cccc(Cl)c1Cl)c1ccc2c(c1)N(Cc1cccc(Cl)c1)C(=O)c1ccccc1S2(=O)=O	·	·	–	–	·	?
CCOc1cccc(NC(=O)C2CC(=O)N(C)C(=Nc3cccc(OC)c3)S2)c1 (stereo unspecified)	·	·	?	–	·	?
Cc1cccc(C)c1NC(=O)c1ccc(-c2ccc(Cl)cc2Cl)o1	–	–	–	–	?	–
Cc1ccnc2ccc(P(=O)(c3ccccc3)c3ccccc3)cc12	–	–	–	–	–	–
COc1ccc(/C=N/NC(=O)c2cc(-c3cccn3C)n[nH]2)cc1OC	–	–	–	?	?	–
COc1ccc(C(=O)Nc2cc(-c3nc4ncccc4o3)ccc2C)cc1Br	·	·	–	–	·	–
CN(CC(=O)NCc1ccc(Cl)cc1)S(=O)(=O)c1ccc2[nH]c3c(c2c1)CCCC3	·	·	?	–	?	–
SMILES	CBFb-RUNX1 inh	JMJD2E inh	Tau fluor cs	Tau ThT inhib	LMNA splice mod	Tau FP inhib
CCCCCCNC(=O)N[C@H](C(=O)NCCC[C@H]1CN2C(=NC[C@H]2C)N1CCC(c1ccccc1)c1ccccc1)C(C)O (stereo partly specified)	–	20µM	–	–	·	–
CCc1ccccc1NC(=O)Cn1c(=O)c2cccn2c2ccc(F)cc21	·	·	–	–	–	–
CCOC(=O)/C=C1/N(C)c2ccccc2C1(C)C	–	–	–	·	·	–
Cc1[nH]c2ccccc2c1/C=N/Nc1nncn1N	–	?	?	14µM	?	–
CNC(=O)c1c(NC(=O)c2ccc(S(=O)(=O)N3CCCCC3)cc2)sc2c1CCC2	·	·	–	?	–	–
Cc1nc(S/C(=C/c2ccc(-c3ccc(C(=O)O)cc3)o2)C(=O)O)n[nH]1	?	–	–	4.5µM	·	–
COc1ccc(NC(=O)Cn2c(=O)n(Cc3nc(-c4ccccc4)no3)c(=O)c3cc4c(cc32)OCO4)cc1Cl	·	·	–	–	·	?
COc1cc(-c2nc3ccc(C)cn3c2Nc2ccc(Cl)cc2)ccc1O	·	·	8.91µM[quencher]	?	·	?
